Source: PubChem BioAssay (NCI)
Compounds without any hit were thinned out: in the full panel of roughly 83,000, 20% have a hit.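 Percent growth is the endpoint: 0 to 100 indicates growth inhibition (40 means 60% inhibition), 0 means no net growth, and negative values indicate cell death.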 Calls of active or inactive are those of the source. The calls were made as follows: active = growth percent below 10; inactive = the rest.

Key:
Test in all cases: NCI-60 one-dose screen, 48 h (100 = growth as untreated, 0 = no growth, -100 = all killed)
Settings in all cases: 10 µM unless noted
SK-MEL-2 melanoma = test system: SK-MEL-2 melanoma
EKVX NSCLC = test system: EKVX NSCLC
SN12C renal = test system: SN12C renal
UO-31 renal = test system: UO-31 renal
TK-10 renal = test system: TK-10 renal
ACHN renal = test system: ACHN renal
CAKI-1 renal = test system: CAKI-1 renal
CCRF-CEM leukemia = test system: CCRF-CEM leukemia
MOLT-4 leukemia = test system: MOLT-4 leukemia
SR leukemia = test system: SR leukemia
RPMI-8226 leukemia = test system: RPMI-8226 leukemia
OVCAR-8 ovarian = test system: OVCAR-8 ovarian
OVCAR-5 ovarian = test system: OVCAR-5 ovarian
OVCAR-4 ovarian = test system: OVCAR-4 ovarian
SK-OV-3 ovarian = test system: SK-OV-3 ovarian
OVCAR-3 ovarian = test system: OVCAR-3 ovarian
HS 578T breast = test system: HS 578T breast
NCI/ADR-RES ovarian = test system: NCI/ADR-RES ovarian
IGROV1 ovarian = test system: IGROV1 ovarian
A498 renal = test system: A498 renal

Measured: growth

CCNc1ncnc2c1cnn2C1CCCO1 (stereo not given)
inactive: SK-MEL-2 melanoma 116% | EKVX NSCLC 115% | SN12C renal 103% | UO-31 renal 86% | TK-10 renal 116% | ACHN renal 104% | CAKI-1 renal 101% | CCRF-CEM leukemia 87.6% | MOLT-4 leukemia 92.3% | SR leukemia 94.3% | RPMI-8226 leukemia 98.5% | OVCAR-8 ovarian 115% | OVCAR-5 ovarian 102% | OVCAR-4 ovarian 108% | SK-OV-3 ovarian 104% | OVCAR-3 ovarian 111% | HS 578T breast 113% | NCI/ADR-RES ovarian 100%

CC(O)CN(CC(C)O)c1ccc2c(c1)Cc1cc([N+](=O)[O-])ccc1-2 (stereo not given)
inactive: SK-MEL-2 melanoma 95.9% | EKVX NSCLC 74.8% | SN12C renal 99.6% | UO-31 renal 63.2% | TK-10 renal 97.3% | ACHN renal 93% | CAKI-1 renal 84.6% | CCRF-CEM leukemia 106% | MOLT-4 leukemia 69.8% | SR leukemia 62.5% | RPMI-8226 leukemia 104% | OVCAR-8 ovarian 118% | OVCAR-5 ovarian 86.2% | OVCAR-4 ovarian 112% | SK-OV-3 ovarian 108% | IGROV1 ovarian 55.6% | OVCAR-3 ovarian 91.7% | HS 578T breast 95.8% | NCI/ADR-RES ovarian 92.9%

CC1=C[C@H]2c3c(c(O)c(O)c4oc5ccccc5c(=O)c34)[C@H](c3cc(O)c(O)c4oc5ccccc5c(=O)c34)[C@H]2C(C)(C)C1
active: SK-MEL-2 melanoma 0.0517% | SN12C renal 7.6% | UO-31 renal -74% | ACHN renal 6.36% | CAKI-1 renal -24.7% | CCRF-CEM leukemia 5.39% | MOLT-4 leukemia 2.9% | SR leukemia 0.353% | OVCAR-8 ovarian 1.23% | OVCAR-4 ovarian 1.7% | SK-OV-3 ovarian -14.1% | IGROV1 ovarian -4.25% | HS 578T breast -4.62%
inactive: EKVX NSCLC 18.7% | TK-10 renal 23.1% | RPMI-8226 leukemia 15.2% | OVCAR-5 ovarian 25.8% | OVCAR-3 ovarian 10.4% | NCI/ADR-RES ovarian 23.9%

COc1ccc(/C=C/c2nc(-c3n[nH]c(=O)n3-c3ccccc3)c3ccccc3n2)cc1
inactive: SK-MEL-2 melanoma 99.2% | EKVX NSCLC 94.6% | SN12C renal 91.5% | UO-31 renal 79.8% | TK-10 renal 108% | ACHN renal 102% | CAKI-1 renal 84% | CCRF-CEM leukemia 90% | MOLT-4 leukemia 95% | SR leukemia 92.6% | RPMI-8226 leukemia 89.6% | OVCAR-8 ovarian 98.9% | OVCAR-5 ovarian 96.1% | OVCAR-4 ovarian 91.4% | SK-OV-3 ovarian 94.8% | IGROV1 ovarian 99.1% | OVCAR-3 ovarian 101% | HS 578T breast 100% | NCI/ADR-RES ovarian 100%

CN(C)c1ccc(N=Nc2ccc(Br)cn2)c(O)c1
active: UO-31 renal 3.75% | ACHN renal 7.81% | CCRF-CEM leukemia -0.72% | MOLT-4 leukemia 1.73% | SR leukemia 3.15% | OVCAR-4 ovarian 1.05%
inactive: SK-MEL-2 melanoma 18.8% | EKVX NSCLC 14.3% | SN12C renal 12.3% | TK-10 renal 33.9% | A498 renal 53.9% | RPMI-8226 leukemia 11.9% | OVCAR-8 ovarian 15.5% | OVCAR-5 ovarian 59.6% | SK-OV-3 ovarian 25.9% | IGROV1 ovarian 16% | OVCAR-3 ovarian 14.8% | HS 578T breast 64% | NCI/ADR-RES ovarian 12.8%

COc1ccc(C2C(C#N)=C(N)Oc3n[nH]c(-c4cccs4)c32)cc1I (stereo not given)
inactive: SK-MEL-2 melanoma 101% | EKVX NSCLC 96% | SN12C renal 96.5% | UO-31 renal 81.8% | TK-10 renal 99.7% | ACHN renal 98.5% | A498 renal 77.4% | CCRF-CEM leukemia 76.3% | MOLT-4 leukemia 74.9% | SR leukemia 53.2% | RPMI-8226 leukemia 78.8% | OVCAR-8 ovarian 95% | OVCAR-5 ovarian 107% | OVCAR-4 ovarian 108% | SK-OV-3 ovarian 92.1% | IGROV1 ovarian 91.2% | OVCAR-3 ovarian 91.7% | HS 578T breast 87.5% | NCI/ADR-RES ovarian 96.2%

CC(=O)c1cc2c(N)c(C(=O)Nc3ccccc3)sc2nc1C
inactive: SK-MEL-2 melanoma 33.3% | EKVX NSCLC 70.1% | SN12C renal 90.8% | UO-31 renal 90.8% | TK-10 renal 76.4% | ACHN renal 91.7% | A498 renal 22% | CCRF-CEM leukemia 84.5% | MOLT-4 leukemia 85.6% | SR leukemia 51.8% | RPMI-8226 leukemia 89% | OVCAR-8 ovarian 93.9% | OVCAR-5 ovarian 96% | OVCAR-4 ovarian 88.9% | SK-OV-3 ovarian 28.8% | IGROV1 ovarian 83.9% | OVCAR-3 ovarian 90% | HS 578T breast 69.8% | NCI/ADR-RES ovarian 75.9%

CCN(CC)c1ccc2c(c1)Oc1nc(N)c(C#N)c(N)c1C2Sc1ccc(SC)cc1 (stereo not given)
inactive: A498 renal 90% | HS 578T breast 26% | NCI/ADR-RES ovarian 10.8%
active: SK-MEL-2 melanoma -59.6% | EKVX NSCLC -3.97% | SN12C renal -13.4% | UO-31 renal -79.8% | TK-10 renal -35.7% | ACHN renal -46.5% | CCRF-CEM leukemia -15.5% | MOLT-4 leukemia -10.7% | SR leukemia -18.8% | RPMI-8226 leukemia -37.3% | OVCAR-8 ovarian -7.42% | OVCAR-5 ovarian -27.1% | OVCAR-4 ovarian -2.7% | SK-OV-3 ovarian -4.96% | IGROV1 ovarian -13.9% | OVCAR-3 ovarian -30.4%

CCCCCC(=O)Oc1ccc(/C(=C(\C)c2ccc(OC)cc2)c2ccc(OCCN3CCCCC3)cc2)cc1
active: SR leukemia -2% | RPMI-8226 leukemia 9.96%
inactive: SK-MEL-2 melanoma 64.7% | EKVX NSCLC 58.5% | SN12C renal 73.8% | UO-31 renal 56.2% | TK-10 renal 92.7% | ACHN renal 74.4% | A498 renal 92.3% | CCRF-CEM leukemia 56.7% | MOLT-4 leukemia 25.1% | OVCAR-8 ovarian 74.3% | OVCAR-5 ovarian 82.2% | OVCAR-4 ovarian 54.5% | SK-OV-3 ovarian 68.2% | IGROV1 ovarian 79% | OVCAR-3 ovarian 74.9% | HS 578T breast 64.9% | NCI/ADR-RES ovarian 71.2%

COc1cc(C)c(C2C(C#N)=C(N)Oc3n[nH]c(-c4cccs4)c32)cc1C(C)C (stereo not given)
inactive: SK-MEL-2 melanoma 102% | EKVX NSCLC 97% | SN12C renal 103% | UO-31 renal 98.7% | TK-10 renal 98.2% | ACHN renal 108% | A498 renal 93% | CCRF-CEM leukemia 81.5% | MOLT-4 leukemia 79.4% | SR leukemia 87.1% | RPMI-8226 leukemia 87.5% | OVCAR-8 ovarian 89.1% | OVCAR-5 ovarian 115% | OVCAR-4 ovarian 103% | SK-OV-3 ovarian 98% | IGROV1 ovarian 108% | OVCAR-3 ovarian 109% | HS 578T breast 103% | NCI/ADR-RES ovarian 103%

CC(C)n1c(/C=C/[C@@H](O)C[C@@H](O)CC(=O)O)c(-c2ccc(F)cc2)c2ccccc21
inactive: SK-MEL-2 melanoma 15% | EKVX NSCLC 52.7% | SN12C renal 36.4% | UO-31 renal 44.7% | TK-10 renal 88.7% | ACHN renal 10.3% | CCRF-CEM leukemia 59.8% | MOLT-4 leukemia 60.8% | RPMI-8226 leukemia 53.2% | OVCAR-8 ovarian 40.2% | OVCAR-4 ovarian 90.4% | SK-OV-3 ovarian 72.6% | IGROV1 ovarian 34.3% | OVCAR-3 ovarian 84.8% | HS 578T breast 55.1% | NCI/ADR-RES ovarian 22.1%
active: CAKI-1 renal -42.9%

N#Cc1nnn(-c2ccc(S(N)(=O)=O)cc2)c1NC(=O)CCl
inactive: SK-MEL-2 melanoma 106% | EKVX NSCLC 91.4% | SN12C renal 88.3% | UO-31 renal 86.5% | TK-10 renal 96.4% | ACHN renal 108% | A498 renal 91.5% | CCRF-CEM leukemia 88.8% | MOLT-4 leukemia 92.4% | SR leukemia 96.1% | RPMI-8226 leukemia 91.4% | OVCAR-8 ovarian 101% | OVCAR-5 ovarian 96.6% | OVCAR-4 ovarian 103% | SK-OV-3 ovarian 96.6% | IGROV1 ovarian 104% | OVCAR-3 ovarian 106% | NCI/ADR-RES ovarian 102%
active: HS 578T breast 0.129%

CCN1CCN(c2nc(NCCNc3ccnc4cc(Cl)ccc34)c3ccccc3n2)CC1
inactive: EKVX NSCLC 53.3% | A498 renal 77.1% | OVCAR-5 ovarian 53.7% | OVCAR-4 ovarian 33.7% | SK-OV-3 ovarian 51.8% | IGROV1 ovarian 28.6% | HS 578T breast 49.8% | NCI/ADR-RES ovarian 70.3%
active: SK-MEL-2 melanoma -71.4% | SN12C renal -5.71% | UO-31 renal -75.2% | TK-10 renal -19.4% | ACHN renal -25.7% | CCRF-CEM leukemia -12.8% | MOLT-4 leukemia 6.3% | SR leukemia -25.5% | RPMI-8226 leukemia -25.4% | OVCAR-8 ovarian 2.98% | OVCAR-3 ovarian 8.7%

Cn1ccnc1C(=O)/C=C/c1ccc(CC(=O)Nc2ccccc2)cc1
inactive: SK-MEL-2 melanoma 54.6% | EKVX NSCLC 17.6% | SN12C renal 16.1% | UO-31 renal 16% | TK-10 renal 17.6% | ACHN renal 29% | A498 renal 44.9% | OVCAR-5 ovarian 29.6% | OVCAR-4 ovarian 31.4% | SK-OV-3 ovarian 27.3% | IGROV1 ovarian 12.7% | HS 578T breast 37.2% | NCI/ADR-RES ovarian 13.5%
active: CCRF-CEM leukemia 2.06% | MOLT-4 leukemia -1.23% | SR leukemia -10.7% | RPMI-8226 leukemia -12.5% | OVCAR-8 ovarian -0.35% | OVCAR-3 ovarian -7.34%

Cc1cc(N2CCCCCC2)nc(NC2CCCC(Nc3ccnc4cc(Cl)ccc34)C2)n1 (stereo not given)
active: SK-MEL-2 melanoma -82.2% | EKVX NSCLC -27.5% | SN12C renal -90.7% | UO-31 renal -93.5% | TK-10 renal -81.2% | ACHN renal -98.6% | A498 renal -74.7% | CCRF-CEM leukemia -29.2% | MOLT-4 leukemia -51.8% | SR leukemia -65.8% | RPMI-8226 leukemia -57% | OVCAR-8 ovarian -85.3% | OVCAR-5 ovarian -24.8% | OVCAR-4 ovarian -63.9% | SK-OV-3 ovarian -82.8% | IGROV1 ovarian -47.1% | OVCAR-3 ovarian -78.6% | HS 578T breast -51.3% | NCI/ADR-RES ovarian -72.2%

O=C(/C=C/C=C/c1ccc2c(c1)OCO2)N/N=C\c1ccc(O)cc1O
active: CAKI-1 renal 9.65% | OVCAR-4 ovarian 9.43% | OVCAR-3 ovarian 9.27% | NCI/ADR-RES ovarian 5.15%
inactive: SK-MEL-2 melanoma 52.8% | EKVX NSCLC 20.2% | SN12C renal 32.8% | UO-31 renal 11.4% | TK-10 renal 31% | ACHN renal 14.4% | CCRF-CEM leukemia 18% | SR leukemia 21.3% | RPMI-8226 leukemia 47.7% | OVCAR-8 ovarian 22.8% | OVCAR-5 ovarian 42.5% | SK-OV-3 ovarian 27% | IGROV1 ovarian 28.9% | HS 578T breast 70.2%
